Substitutions are numbered along the chain they refer to; changes in the protein carry UniProt numbers. Over roughly 16,000 sequences, “ka relative to ugcaugu” has its median near 0.0091; the highest 2% begin near 0.032. This is one part of a sample in which the highest values are shown more often than they occur.
T1: RBFOX1 RRM (Homo sapiens, UniProt Q9NWB1 109-208)
T1 sequence: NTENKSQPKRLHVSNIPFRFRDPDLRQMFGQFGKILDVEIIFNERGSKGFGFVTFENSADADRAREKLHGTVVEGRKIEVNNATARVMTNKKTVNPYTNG

B1: UGUUCGU (DNA:RNA)
RNA: GGGAGACCGGAAUUCAGAUUGUCCUGUUCGUUUAAAUCCCGUCGUAGCCACCA
DNA 1: CAATCTGAATTCCGGTCTCCC
DNA 2: TGGTGGCTACGACGGGATT
B2: UGUGGUG (DNA:RNA)
RNA: B1 RNA with U28G, C29G, G30U, U31G
DNA 1: CAATCTGAATTCCGGTCTCCC
DNA 2: TGGTGGCTACGACGGGATT
B3: UGGUGUG (DNA:RNA)
RNA: B1 RNA with U27G, C29G, G30U, U31G
DNA 1: CAATCTGAATTCCGGTCTCCC
DNA 2: TGGTGGCTACGACGGGATT
B4: AUCUUGC (DNA:RNA)
RNA: B1 RNA with U25A, G26U, U27C, C29U, U31C
DNA 1: CAATCTGAATTCCGGTCTCCC
DNA 2: TGGTGGCTACGACGGGATT
B5: AUGACCA (DNA:RNA)
RNA: B1 RNA with U25A, G26U, U27G, U28A, G30C, U31A
DNA 1: CAATCTGAATTCCGGTCTCCC
DNA 2: TGGTGGCTACGACGGGATT
B6: CUAAUUG (DNA:RNA)
RNA: GGGAGACCGGAAUUCAGAUUGUCCCUAAUUGUUAAAUCCCGUCGUAGCCACCA
DNA 1: CAATCTGAATTCCGGTCTCCC
DNA 2: TGGTGGCTACGACGGGATT
B7: GGCCUGU (DNA:RNA)
RNA: B1 RNA with U25G, U27C, U28C, C29U
DNA 1: CAATCTGAATTCCGGTCTCCC
DNA 2: TGGTGGCTACGACGGGATT
B8: GAUUAGC (DNA:RNA)
RNA: B1 RNA with U25G, G26A, C29A, U31C
DNA 1: CAATCTGAATTCCGGTCTCCC
DNA 2: TGGTGGCTACGACGGGATT
B9: UGCAACU (DNA:RNA)
RNA: B1 RNA with U27C, U28A, C29A, G30C
DNA 1: CAATCTGAATTCCGGTCTCCC
DNA 2: TGGTGGCTACGACGGGATT
B10: GGGCCGG (DNA:RNA)
RNA: B1 RNA with U25G, U27G, U28C, U31G
DNA 1: CAATCTGAATTCCGGTCTCCC
DNA 2: TGGTGGCTACGACGGGATT
B11: UGUUUUG (DNA:RNA)
RNA: B1 RNA with C29U, G30U, U31G
DNA 1: CAATCTGAATTCCGGTCTCCC
DNA 2: TGGTGGCTACGACGGGATT
B12: UGUUCUG (DNA:RNA)
RNA: B1 RNA with G30U, U31G
DNA 1: CAATCTGAATTCCGGTCTCCC
DNA 2: TGGTGGCTACGACGGGATT
B13: CGUGUGC (DNA:RNA)
RNA: B1 RNA with U25C, U28G, C29U, U31C
DNA 1: CAATCTGAATTCCGGTCTCCC
DNA 2: TGGTGGCTACGACGGGATT
B14: CUGUUUG (DNA:RNA)
RNA: B6 RNA with A27G, A28U
DNA 1: CAATCTGAATTCCGGTCTCCC
DNA 2: TGGTGGCTACGACGGGATT
B15: CGUUUGC (DNA:RNA)
RNA: B1 RNA with U25C, C29U, U31C
DNA 1: CAATCTGAATTCCGGTCTCCC
DNA 2: TGGTGGCTACGACGGGATT
B16: CUGUUGU (DNA:RNA)
RNA: B6 RNA with A27G, A28U, U30G, G31U
DNA 1: CAATCTGAATTCCGGTCTCCC
DNA 2: TGGTGGCTACGACGGGATT
B17: CUGUCGU (DNA:RNA)
RNA: B1 RNA with U25C, G26U, U27G
DNA 1: CAATCTGAATTCCGGTCTCCC
DNA 2: TGGTGGCTACGACGGGATT
B18: CGUCCUG (DNA:RNA)
RNA: B6 RNA with U26G, A27U, A28C, U29C
DNA 1: CAATCTGAATTCCGGTCTCCC
DNA 2: TGGTGGCTACGACGGGATT
B19: CCUGUGC (DNA:RNA)
RNA: B6 RNA with U26C, A27U, A28G, U30G, G31C
DNA 1: CAATCTGAATTCCGGTCTCCC
DNA 2: TGGTGGCTACGACGGGATT
B20: UGUUUGC (DNA:RNA)
RNA: B1 RNA with C29U, U31C
DNA 1: CAATCTGAATTCCGGTCTCCC
DNA 2: TGGTGGCTACGACGGGATT
B21: CGUUCUG (DNA:RNA)
RNA: B1 RNA with U25C, G30U, U31G
DNA 1: CAATCTGAATTCCGGTCTCCC
DNA 2: TGGTGGCTACGACGGGATT
B22: UGUGUGC (DNA:RNA)
RNA: B1 RNA with U28G, C29U, U31C
DNA 1: CAATCTGAATTCCGGTCTCCC
DNA 2: TGGTGGCTACGACGGGATT
B23: AGCAGGG (DNA:RNA)
RNA: B6 RNA with C25A, U26G, A27C, U29G, U30G
DNA 1: CAATCTGAATTCCGGTCTCCC
DNA 2: TGGTGGCTACGACGGGATT
B24: UGAGGUG (DNA:RNA)
RNA: B6 RNA with C25U, U26G, A28G, U29G
DNA 1: CAATCTGAATTCCGGTCTCCC
DNA 2: TGGTGGCTACGACGGGATT
B25: UCCGUAG (DNA:RNA)
RNA: B6 RNA with C25U, U26C, A27C, A28G, U30A
DNA 1: CAATCTGAATTCCGGTCTCCC
DNA 2: TGGTGGCTACGACGGGATT
B26: CGUAUGC (DNA:RNA)
RNA: B6 RNA with U26G, A27U, U30G, G31C
DNA 1: CAATCTGAATTCCGGTCTCCC
DNA 2: TGGTGGCTACGACGGGATT
B27: UGUAUGC (DNA:RNA)
RNA: B1 RNA with U28A, C29U, U31C
DNA 1: CAATCTGAATTCCGGTCTCCC
DNA 2: TGGTGGCTACGACGGGATT
B28: UGUAUUG (DNA:RNA)
RNA: B6 RNA with C25U, U26G, A27U
DNA 1: CAATCTGAATTCCGGTCTCCC
DNA 2: TGGTGGCTACGACGGGATT
B29: UUCUGCU (DNA:RNA)
RNA: B1 RNA with G26U, U27C, C29G, G30C
DNA 1: CAATCTGAATTCCGGTCTCCC
DNA 2: TGGTGGCTACGACGGGATT
B30: UGUAACC (DNA:RNA)
RNA: B1 RNA with U28A, C29A, G30C, U31C
DNA 1: CAATCTGAATTCCGGTCTCCC
DNA 2: TGGTGGCTACGACGGGATT
B31: AGGCGUG (DNA:RNA)
RNA: B6 RNA with C25A, U26G, A27G, A28C, U29G
DNA 1: CAATCTGAATTCCGGTCTCCC
DNA 2: TGGTGGCTACGACGGGATT

The binders below were run against T1, RBFOX1 RRM (assay: EMSA; HiTS-Eq, 1 nM pool, 10 min; buffer printed only for the single-RNA assays: 10 mM Tris pH 7.5, 150 mM NaCl, 3.4 mM EDTA, 0.001% NP-40, 30 C). Settings: tags: His6 N-terminal (pET28a); label: 5' 32P.
Method in brief: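 Purified RbFox RRM, wild type or mutant, was incubated for 10 min in 50 µL with 1 nM of a 5′-radiolabelled RNA pool carrying 7 randomized nucleotides, whose flanks were annealed to DNA oligonucleotides, over a series of increasing protein concentrations. Unbound RNA was resolved on 8% native PAGE, cut out, reverse-transcribed, barcoded by PCR and sequenced on an Illumina HiSeq 2500. Relative association constants were derived from changes in read counts for each RNA species versus the control reaction and normalised to the cognate motif.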

| Binder | binding signal |
| --- | --- |
| B1 | 0.0328 KA relative to UGCAUGU |
| B2 | 0.0376 KA relative to UGCAUGU |
| B3 | 0.029 KA relative to UGCAUGU |
| B4 | 0.0138 KA relative to UGCAUGU |
| B5 | 0.00337 KA relative to UGCAUGU |
| B6 | 0.013 KA relative to UGCAUGU |
| B7 | 0.0238 KA relative to UGCAUGU |
| B8 | 0.0124 KA relative to UGCAUGU |
| B9 | 0.0132 KA relative to UGCAUGU |
| B10 | 0.0124 KA relative to UGCAUGU |
| B11 | 0.0286 KA relative to UGCAUGU |
| B12 | 0.0328 KA relative to UGCAUGU |
| B13 | 0.0146 KA relative to UGCAUGU |
| B14 | 0.0332 KA relative to UGCAUGU |
| B15 | 0.019 KA relative to UGCAUGU |
| B16 | 0.0226 KA relative to UGCAUGU |

| Binder | binding signal |
| --- | --- |
| B17 | 0.0193 KA relative to UGCAUGU |
| B18 | 0.0127 KA relative to UGCAUGU |
| B19 | 0.0232 KA relative to UGCAUGU |
| B20 | 0.0351 KA relative to UGCAUGU |
| B21 | 0.0207 KA relative to UGCAUGU |
| B22 | 0.0333 KA relative to UGCAUGU |
| B23 | 0.0126 KA relative to UGCAUGU |
| B24 | 0.0201 KA relative to UGCAUGU |
| B25 | 0.00757 KA relative to UGCAUGU |
| B26 | 0.014 KA relative to UGCAUGU |
| B27 | 0.0374 KA relative to UGCAUGU |
| B28 | 0.0262 KA relative to UGCAUGU |
| B29 | 0.0203 KA relative to UGCAUGU |
| B30 | 0.00753 KA relative to UGCAUGU |
| B31 | 0.0157 KA relative to UGCAUGU |
